This passage reports binding signal results from PMC5892938, “SARNAclust: Semi-automatic detection of RNA protein binding motifs from immunoprecipitation data”.

Whole data set: some 11,000 sequences, median “log2 fold change” near 0.00022, cut for the highest 2% near 0.34. The list shows a part of the results.

The test addresses GST-SBP-SLBP (stem-loop binding protein) (Homo sapiens, UniProt Q14493 1-270). Briefly: targeted RNA Bind-n-Seq; RBNS binding buffer: 25 mM Tris pH 7.5, 150 mM KCl, 3 mM MgCl2, 0.1% Tween, 0.5 mg/mL BSA, 1 mM DTT; 27 nM protein, 750 pM RNA pool; temperature not stated; high values mean tight binding. The following applies: protein: recombinant; tags: N-terminal GST and SBP (pGEX6P1-SBP); structured_RNA. The method in brief:
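The GST-SBP-tagged protein was expressed in Rosetta(DE3) pLysS E. coli, glutathione-purified and incubated at 27 nM with 750 pM of a designed, T7-transcribed RNA oligo pool in RBNS binding buffer. Bound RNA was reverse transcribed with a 10-nucleotide barcoded primer, PCR-amplified and sequenced on a MiSeq with 200-cycle paired-end reads. Reads were joined with FLASH, aligned with HISAT2 and collapsed by barcode. The binding signal is the DEseq log2 fold change of read counts per sequence.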
For the sequence “GGUCACGUCUCAAUCAACUCAACUGAGGGGGGGAAAACCCCUUUACCCUCCACAUCAACAGCUCGCAGUCAAG”, the binding signal is 0.388 ± 0.423 log2 fold change.

As to “GGUCACGUCUCAAUCAACUCCCAAGAGGGGGGGAAAACCCCUUUACCCUCGUAAUCAACAGCUCGCAGUCAAG”, the binding signal is 0.444 ± 0.442 log2 fold change.

Turning to “GGUCACGUCUCAAUCAACUCCCAAGAGGGGGGGAAAACCCCUUUACCCUCACUCUCAACAGCUCGCAGUCAAG”, the binding signal was 0.558 ± 0.444 log2 fold change.

Regarding “GGUCACGUCUCAAUCAACUCAAUAGAGGGGGGGAAAACCCCUUUACCCUCCCAAUCAACAGCUCGCAGUCAAG”, the binding signal amounted to 0.325 ± 0.459 log2 fold change.

Turning to “GGUCACGUCUCAAUCAACUCUUACGAGGGGGGGAAAACCCCUUUGCCCUCAACAUCAACAGCUCGCAGUCAAG”, the binding signal came out at 0.326 ± 0.377 log2 fold change.

For the sequence “GGUCACGUCUCAAUCAACUCUUACGAGGGGGGGAAAACCCCUUUACCCUCAAAUUCAACAGCUCGCAGUCAAG”, the binding signal came out at 0.37 ± 0.399 log2 fold change.

With “GGUCACGUCUCAAUCAACUCUCACGAGGGGGGGAAAACCCCUUUACCCUCAAAUUCAACAGCUCGCAGUCAAG”, the binding signal was determined as 0.315 ± 0.408 log2 fold change.

With “GGUCACGUCUCAAUCAACUCUUACGAGGGGGGGAAAACCCCUUUGCCCUCAAAUUCAACAGCUCGCAGUCAAG”, the binding signal is 0.347 ± 0.395 log2 fold change.

Regarding “GGUCACGUCUCAAUCAACUCUUCAGAGGGGGGGAAAACCCCUUUACCCUCCGUUUCAACAGCUCGCAGUCAAG”, the binding signal stood at 0.44 ± 0.434 log2 fold change.

Consider “GGUCACGUCUCAAUCAACUCUUCAGAGGGGGGGAAAACCCCUUUACCCUCCUAAUCAACAGCUCGCAGUCAAG”, for which the binding signal turned out to be 0.368 ± 0.433 log2 fold change.

As to “GGUCACGUCUCAAUCAACUCGUUUUCAGGAGUUUACUCCUGCUUAUUCAACAGCUCGCAGUCAAG”, the binding signal is 0.329 ± 0.222 log2 fold change.

Take “GGUCACGUCUCAAUCAACUCACAAGAGGGGGGGAAAACCCCUUUGCCCUCCGUAUCAACAGCUCGCAGUCAAG”: the binding signal was found to be 0.416 ± 0.404 log2 fold change.

Take “GGUCACGUCUCAAUCAACUCAAAAGAGGGGGGGAAAACCCCUUUGCCCUCGAUAUCAACAGCUCGCAGUCAAG”: the binding signal was found to be 0.336 ± 0.363 log2 fold change.

In the case of “GGUCACGUCUCAAUCAACUCACAAGAGGGGGGGAAAACCCCUUUGCCCUCGAUAUCAACAGCUCGCAGUCAAG”, the binding signal is 0.468 ± 0.396 log2 fold change.

On to “GGUCACGUCUCAAUCAACUCCCACGAGGGGGGGAAAACCCCUUUACCCUCAACCUCAACAGCUCGCAGUCAAG”, for which the binding signal came to 0.335 ± 0.423 log2 fold change.

In the case of “GGUCACGUCUCAAUCAACUCCCACGAGGGGGGGAAAACCCCUUUACCCUCACACUCAACAGCUCGCAGUCAAG”, the binding signal was found to be 0.366 ± 0.434 log2 fold change.

Consider “GGUCACGUCUCAAUCAACUCCCACGAGGGGGGGAAAACCCCUUUACCCUCUCAAUCAACAGCUCGCAGUCAAG”, for which the binding signal was determined as 0.362 ± 0.418 log2 fold change.

For “GGUCACGUCUCAAUCAACUCAAUCGAGGGGGGGAAAACCCCUUUGCCCUCAUCUUCAACAGCUCGCAGUCAAG”, the binding signal was found to be 0.419 ± 0.432 log2 fold change.

For the sequence “GGUCACGUCUCAAUCAACUCAAACGAGGGGGGGAAAACCCCUUUGCCCUCAUCUUCAACAGCUCGCAGUCAAG”, the binding signal turned out to be 0.58 ± 0.399 log2 fold change.

With “GGUCACGUCUCAAUCAACUCAACAGAGGGGGGGAAAACCCCUUUACCCUCAAUAUCAACAGCUCGCAGUCAAG”, the binding signal came to 0.362 ± 0.427 log2 fold change.

As to “GGUCACGUCUCAAUCAACUCCUCAGAGGGGGGGAAAACCCCUUUACCCUCGUCCUCAACAGCUCGCAGUCAAG”, the binding signal was 0.382 ± 0.44 log2 fold change.

Consider “GGUCACGUCUCAAUCAACUCCUCAGAGGGGGGGAAAACCCCUUUACCCUCAAUAUCAACAGCUCGCAGUCAAG”, for which the binding signal amounted to 0.394 ± 0.424 log2 fold change.

As to “GGUCACGUCUCAAUCAACUCAAUAGAGGGGGGGAAAACCCCUUUACCCUCAAACUCAACAGCUCGCAGUCAAG”, the binding signal was 0.319 ± 0.424 log2 fold change.

“GGUCACGUCUCAAUCAACUCCCUCGAGGGGGGGAAAACCCCUUUACCCUCAUUAUCAACAGCUCGCAGUCAAG”: the binding signal turned out to be 0.395 ± 0.38 log2 fold change.

As to “GGUCACGUCUCAAUCAACUCCCUCGAGGGGGGGAAAACCCCUUUACCCUCAUCGUCAACAGCUCGCAGUCAAG”, the binding signal worked out at 0.532 ± 0.391 log2 fold change.

On to “GGUCACGUCUCAAUCAACUCUAUUCCCAGGGAAAGCCCUGGUAUUUUCAACAGCUCGCAGUCAAG”, for which the binding signal came out at 0.387 ± 0.281 log2 fold change.

For “GGUCACGUCUCAAUCAACUCUAUCCCCAGGGAAAUCCCUGGUAUAUUCAACAGCUCGCAGUCAAG”, the binding signal was found to be 0.333 ± 0.304 log2 fold change.

Consider “GGUCACGUCUCAAUCAACUCUAUCCCCAGGGAAAGCCCUGGUAUAUUCAACAGCUCGCAGUCAAG”, for which the binding signal is 0.366 ± 0.305 log2 fold change.

As for “GGUCACGUCUCAAUCAACUCUAUUCCCAGGGAAAGCCCUGGUAUUCUCAACAGCUCGCAGUCAAG”, the binding signal worked out at 0.307 ± 0.273 log2 fold change.

Consider “GGUCACGUCUCAAUCAACUCAAUCCCCAGGGAAAGCCCUGGUAUUCUCAACAGCUCGCAGUCAAG”, for which the binding signal was 0.378 ± 0.274 log2 fold change.

For the sequence “GGUCACGUCUCAAUCAACUCUAUUCCCAGGGAAAGCCCUGGCUAUCUCAACAGCUCGCAGUCAAG”, the binding signal came out at 0.342 ± 0.296 log2 fold change.

For “GGUCACGUCUCAAUCAACUCUUUUCCCAGGGAAAUCCCUGGCAUACUCAACAGCUCGCAGUCAAG”, the binding signal turned out to be 0.334 ± 0.22 log2 fold change.

With “GGUCACGUCUCAAUCAACUCUUUUUCCAGGGAAACCCCUGGCAUACUCAACAGCUCGCAGUCAAG”, the binding signal was found to be 0.44 ± 0.276 log2 fold change.

With “GGUCACGUCUCAAUCAACUCAAUCCCCAGGGAAAACCCUGGCUAUUUCAACAGCUCGCAGUCAAG”, the binding signal was found to be 0.338 ± 0.272 log2 fold change.

In the case of “GGUCACGUCUCAAUCAACUCAUCUCCCAGGGAAAACCCUGGUAUAUUCAACAGCUCGCAGUCAAG”, the binding signal turned out to be 0.374 ± 0.346 log2 fold change.

For “GGUCACGUCUCAAUCAACUCUUCUUCCAGGGAAAUCCCUGGCAUACUCAACAGCUCGCAGUCAAG”, the binding signal was 0.399 ± 0.235 log2 fold change.

For “GGUCACGUCUCAAUCAACUCAAGUCCCAGGGAAAACCCUGGCAAUUUCAACAGCUCGCAGUCAAG”, the binding signal came out at 0.381 ± 0.341 log2 fold change.
